Laboratory results as given in PubChem BioAssay (NCI).
Compounds without any hit were thinned out: in the full panel of roughly 83,000, 20% have a hit.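 Values shown are percent growth following 48 h exposure of cells in 96-well plates to a single concentration of compound; below 10 was considered active.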 Values without a mark were called inactive. The source made the active and inactive calls.

Tests used:
Experiment in all cases: NCI-60 one-dose screen, 48 h (100 = growth as untreated, 0 = no growth, -100 = all killed)
Conditions in all cases: 10 µM unless noted
[1] = test system: NCI-H226 lung
[2] = test system: NCI-H322M lung
[3] = test system: HOP-62 NSCLC
[4] = test system: NCI-H460 lung
[5] = test system: HOP-92 NSCLC
[6] = test system: NCI-H522 lung
[7] = test system: A549/ATCC NSCLC
[8] = test system: 786-0 renal
[9] = test system: COLO 205 colon
[10] = test system: DU-145 prostate
[11] = test system: MDA-MB-231 breast
[12] = test system: RXF 393 renal
[13] = test system: SF-268 CNS
[14] = test system: SF-295 CNS
[15] = test system: SF-539 CNS
[16] = test system: UACC-257 melanoma
[17] = test system: M14 melanoma
[18] = test system: K-562 leukemia
[19] = test system: MALME-3M melanoma

SMILES	growth [1]	growth [2]	growth [3]	growth [4]	growth [5]	growth [6]	growth [7]	growth [8]	growth [9]	growth [10]	growth [11]	growth [12]	growth [13]	growth [14]	growth [15]	growth [16]	growth [17]	growth [18]	growth [19]
O=C(NCc1ccccc1)/C(=C/c1ccccc1)NC(=O)c1ccccc1	98%	104%	104%	103%	85.8%	90%	85.4%	112%	110%	111%	92.6%	93.7%	100%	106%	115%	81.1%	101%	–	–
CCCCOC(=O)c1ccc(NC(=O)CCl)cc1	71%	93.7%	102%	35.8%	27%	-77.7% (active)	69.4%	70.2%	68.8%	78.3%	7.83% (active)	89.5%	35.7%	90%	69.9%	75.5%	51.2%	5.65% (active)	-67.5% (active)
COc1cccc(N=CNc2cccc(OC)c2)c1	99.7%	96%	103%	109%	93.5%	85.6%	92.4%	98.8%	–	107%	91.9%	105%	105%	112%	98.3%	106%	104%	66%	–
NNc1ncccn1	109%	105%	101%	112%	111%	84.6%	97.1%	95.7%	117%	116%	100%	120%	103%	108%	105%	104%	108%	102%	118%
